Pf growth 48h – P. falciparum growth inhibition at 48 hours (one generation). P. falciparum luciferase growth in erythrocytes, 48 h. AID 504832. actives 5.9% (n = 310,000). Potency, µM (highest dose often 28.7 µM), inactives show at the highest dose activity change, negative = inhibition, hits mostly inhibitors; note: % is set by controls: 0 for no effect and ±100 for the full control effect
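Cell-based growth assay: transgenic P. falciparum expressing firefly luciferase, cultured in red cells within RPMI 1640 containing 0.5% w/v Albumax, 24 mM bicarbonate and gentamycin. A drop in luciferase activity indicates inhibition.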
SARS PLpro yeast – SARS-CoV PLP inhibition in yeast; S. cerevisiae expressing SARS-CoV PLpro, growth rescue; AID 485353; Potency, µM (highest dose often 32.9 µM), without a hit: at the highest dose activity, positive = growth rescue, hits mostly activators; actives 0.19% (n = 330,000); calls by dose curve; note: 0% is about no effect; nearly all actives have a fitted effect of over 55% in size
Sm TGR block – inhibitors of Schistosoma mansoni thioredoxin glutathione reductase; AID 485364; Q962Y6; Potency, µM (doses to about 114 µM), inactives show at the highest dose activity change, negative = inhibition, most hits filed as inhibitors; purified TGR, DTNB reduction, TNB absorbance 405 nm; actives 3% (n = 360,000); note: % is set by controls: 0 for no effect and ±100 for the full control effect; nearly all actives have a fitted effect of over 60% in size
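Kinetic colorimetric format: TGR-catalysed, NADPH-driven DTNB reduction monitored via TNB absorbance. Enzyme dispensed at 20 nM; compound exposure 15 min at room temperature before reaction start.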
Pf growth 96h – inhibits malaria parasite growth, 96 h. Potency, µM (titrated, usually from 28.7 µM), for inactives: top-dose activity change, negative = inhibition, usual class: inhibitors. actives 6.9% (n = 320,000). P. falciparum luciferase reporter growth, 96 h; note: % is set by controls: 0 for no effect and ±100 for the full control effect
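Delayed-death screen, second-generation endpoint: infected erythrocytes, 2% hematocrit, 0.05% parasitemia final; 96 hours at 37 C, 5% CO2; luciferase detection reagent; luminescence decrease equals reduced growth.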
The depositor's hits bear a star; ? = inconclusive; . = no result given; [ ] = dose if it differs, or a comment. Hits are enriched below; roughly 12% of the tested compounds scored in any of these assays. Unless noted, calls come from the whole dose curve; as a rule, active = well fitted curve in the direction sought with a large enough effect; inconclusive = small, poorly fitted or top-dose-only effect, or another doubt; inactive = no such curve, though single readings can be large; an effect the other way counts as inactive or inconclusive. Potency is the fitted concentration of half-maximal effect.

SMILES | Pf growth 48h | SARS PLpro yeast | Sm TGR block | Pf growth 96h
COc1ccc2c(CC(=O)Nc3ccccc3OC)coc2c1 | 17.6% | -0.4% | 0.4% | 69.5%
COc1ccc(NC(=O)COc2ccccc2C(=O)NCC(c2ccccc2)N(C)C)cc1Cl (stereo not drawn) | ? | 10.1% | -3.2% | 13.1µM*
COc1cccc(OC)c1C(=O)NNS(=O)(=O)c1ccc2ccccc2c1 | 2.6% | -5.3% | -23.4% | ?
CCn1c(N2CCN(C(=O)C34CC5CC(CC(C5)C3)C4)CC2)nc2ccccc21 | 13.1µM* | -1.8% | -1.0% | .
O=C(O)CCSc1nnc(SCC(=O)NC2CCS(=O)(=O)C2)s1 (stereo not drawn) | . | -0.3% | . | .
CCOc1ccc(N(CC(=O)N2CCc3ccccc32)S(=O)(=O)c2c(C)noc2C)cc1 | . | -10.9% | 3.3% | 5.3%
COC(=O)C1=CN(c2cccc(Cl)c2)C=C(C(=O)OC)C1c1cccc(OC)c1 | 11.7µM* | 10.1% | -2.6% | 53.9%
Cc1ccnc(SC2CC(=O)N(c3ccc(Br)cc3)C2=O)n1 (stereo not drawn) | -28.2% | -8.8% | 50.1µM* | 5.2%
CC(=O)c1cccc(NC(=O)C(Cc2ccccc2)NS(=O)(=O)c2ccc(Br)s2)c1 (stereo not drawn) | . | . | 2.6% | .
O=C(Cc1ccccc1)NC(NC(=S)Nc1cc(Cl)ccc1Cl)C(Cl)(Cl)Cl (stereo not drawn) | ? | -8.0% | ? | 13.3%
CCC(=O)N/C(N)=N/c1nc(C)c2cc(OC)ccc2n1 | 3.29µM* | -1.4% | -26.3% | -18.9%
CN1C(=O)C(=Cc2ccccc2Oc2ccc(Cl)c(F)c2)C(=O)N(C)C1=O | ? | 4.9% | 31.6µM* | 66.3%
O=C(NC1(C(F)(F)F)NC(=O)N(Cc2ccco2)C1=O)c1cccnc1 (stereo not drawn) | 4.2% | 1.6% | 35.5µM* | ?
COc1ccc(/C=C/C(=O)NCC(=O)N/N=C/c2cccs2)cc1 | 31.5% | ? | -3.0% | 1.7%
CCC(CC)C(=O)Nc1nnc(SCc2cc(=O)c3ccccc3[nH]2)s1 | . | . | -6.4% | .
CCc1ccccc1N(C)C(=O)c1ccc2c(=O)n3c(nc2c1)CCCCC3 | . | . | -1.6% | .
Cc1cc(Nc2cccc(F)c2)nc(NCc2ccccc2)n1 | 0.37µM* | 7.9% | -18.9% | ?
COc1ccc(C(c2nnnn2CCc2ccccc2)N2CCN(C)CC2)cc1OC (stereo not drawn) | -6.6% | -4.6% | 89.1µM* | 77.2%
Cc1nc2scc(-c3ccco3)c2c(=O)n1/N=C/N(C)C | 27.3% | 1.7% | 25.1µM* | .
COc1cc(OC)c(N(C)C(=O)Nc2cn(CC(C)C)c(=O)c3ccccc23)cc1Cl | . | . | -2.9% | .
COCc1cc(=O)[nH]c(Sc2c(-c3ccccc3)c3ccc(Cl)cc3[nH]c2=O)n1 | -1.8% | 23.5% | 1.7% | 0.0%
CC(C)Oc1ccc(C2C(C#N)=C(N)Oc3c2oc(CO)cc3=O)cc1 (stereo not drawn) | -16.9% | 4.1% | -8.0% | ?
Cc1ccc(-c2nnn(CC(=O)N(c3ccccc3)C(C(=O)NCC3CCCO3)c3cccs3)n2)o1 (stereo not drawn) | 59.0% | 0.3% | 10.1% | 10.4µM*
CCCCCCSc1cc(-c2nc3cnccn3c2NCc2ccccc2)ccc1OC | 7.38µM* | 2.6% | -19.6% | 5.86µM*
CCOCCCNC(=O)c1cn(C)c2ccc(S(=O)(=O)N3CCCC3)cc2c1=O | -27.1% | 1.3% | -1.1% | 6.57µM*
SMILES | Pf growth 48h | SARS PLpro yeast | Sm TGR block | Pf growth 96h
CC(=O)Oc1ccc(-c2cccc(C(=O)OCC(=O)N(C)c3ccccc3)c2)cc1 | -87.8% | -15.0% | 1.0% | 14.7µM*
Cc1cc(NC(=O)CSCC(=O)N(C)Cc2ccc(Cl)cc2Cl)no1 | 5.8% | -10.9% | 0.4% | -7.7%
Cc1oc(-c2ccc(Cl)cc2)cc1-c1nn2c(-c3ccoc3C)nnc2s1 | ? | -4.3% | 22.4µM* | ?
Cn1nc(C(F)(F)F)c2cc(C(=O)Nc3ccc(F)cc3)sc21 | ? | -1.9% | -4.7% | ?
COc1ccc(C)cc1NC1=C(Cl)C(=O)N(C2CCCCC2)C1=O | ? | -21.1% | 44.7µM* | ?
C#CCOCCOCCOCCNc1nc(N2CCN(C(=O)C(Cc3ccc(O)cc3)n3cc(C(N)CC(C)C)nn3)CC2)nc(N2CCN(C(=O)C(Cc3cc4ccccc4[nH]3)n3cc(C(N)Cc4ccc(O)cc4)nn3)CC2)n1 (stereo not drawn) | ? | 0.3% | 1.9% | 13.1µM*
O=C(COC(=O)/C=C/c1ccccc1Cl)NC1CCCC1 | -4.8% | 0.7% | -0.4% | -18.3%
CN1CCc2cccc3c2[C@@H]1Cc1ccc(O)c(O)c1-3 | 2.62µM* | 0.4% | . | 2.62µM*
Cc1ccc(-c2nc(C)sc2CC(=O)Nc2nnc(C)s2)cc1 | ? | 2.6% | -0.4% | ?
COc1cc(C(=O)NCc2ccc3[nH]c(C)cc3c2)cc(OC)c1OC | -27.1% | -1.1% | ? | ?
Cc1nnc(Cl)c2nn(-c3ccccc3)c(C)c12 | 0.329µM* | -9.7% | -2.3% | 0.586µM*
O=C(c1ccc(Br)cc1)c1cc2ccc(O)cc2oc1=O | 20.6% | -7.3% | 35.5µM* | 8.0%
CCOC(=O)c1c(CN2CCN(Cc3ccccc3)CC2)n(C)c2cc(Br)c(OC)cc12 | . | 5.7% | -21.2% | ?
Cc1ccc(-c2nc3ccc(C)cn3c2CC(=O)N(C)C)cc1 | 14.8% | . | . | -13.2%
CCOCC(=O)N(CC)Cc1ccccc1 | 21.0% | -0.7% | -18.3%[57.1 µM] | -28.4%
CCOC(=O)C1CCN(C(=O)c2cc(S(=O)(=O)N3CCCCCC3)ccc2OC)CC1 | ? | 0.7% | -3.4% | 4.15µM*
COc1cccc(Sc2nc(-c3ccccc3)ncc2S(C)(=O)=O)c1 | . | -1.2% | 1.9% | 9.28µM*
C=CCOC(=O)C1=C(C)NC(SCC(=O)Nc2ccc(C)c(Cl)c2)=C(C#N)C1c1ccco1 (stereo not drawn) | 4.15µM* | -0.4% | -15.9% | ?
CCN(CC)C(=O)CN1CCN(Cc2ccc3c(c2)OCO3)CC1 | 8.8% | -2.4% | 3.4% | 21.9%
CCn1nc(C(=O)N2CCN(Cc3nc4ccccc4s3)CC2)c2ccccc2c1=O | 132.6% | -1.3% | -22.8% | 47.6%
Cc1cccc(Cn2cc(C(=O)Nc3ccc(F)c(C(F)(F)F)c3)ccc2=O)c1 | . | . | 1.1% | .
Cc1cc(NS(=O)(=O)c2ccc(NC(=O)c3ccccc3F)cc2)no1 | . | -5.9% | . | .
CC(=O)NCCc1nc2cc(NC(=O)c3ccc([N+](=O)[O-])cc3)ccc2n1C | 147.9% | 0.2% | 18.4% | 205.4%
N#Cc1c(NC(=O)CSC2=NCCS2)sc2c1CCCC2 | ? | -7.0% | 0.0% | 2.33µM*
CCOc1ccc(CCNC(=O)Cn2nc(C)n3cccc3c2=O)cc1OCC | -11.3% | -2.6% | 14.8% | 20.5%
CC(=O)Nc1ccc(S(=O)(=O)NCCC(=O)N2CCc3ccccc32)cc1 | 2.8% | 13.0% | -12.3% | -15.1%
C#CCOCCOCCOCCNc1nc(N2CCN(C(=O)CCCCCCCCCCNC(=O)[C@@H](CCSC)n3cc(CCO)nn3)CC2)nc(N2CCN(C(=O)CCCCCCCCCCNC(=O)[C@H](CCSC)n3cc(CCO)nn3)CC2)n1 | 0.329µM* | -13.5% | -8.1% | 0.294µM*
Cc1cc(C2N=C(N)Nc3nc4ccccc4n32)c(C)n1-c1ccccc1Cl (stereo not drawn) | . | 0.4% | 0.9%[11.4 µM] | -11.7%
